Results filed as inconclusive are left out. Calls of active or inactive are those of the source. The calls were made as follows: active = hit-call score of the fitted dose curve at least 0.9, where 1 is the maximum; inconclusive = response in the unintended direction; inactive = score below 0.9.

Broadly, the AC50 is the concentration giving half of the maximal activity seen.

Cellular tumor antigen p53 (Homo sapiens), sequence (P04637 whole entry, looked up): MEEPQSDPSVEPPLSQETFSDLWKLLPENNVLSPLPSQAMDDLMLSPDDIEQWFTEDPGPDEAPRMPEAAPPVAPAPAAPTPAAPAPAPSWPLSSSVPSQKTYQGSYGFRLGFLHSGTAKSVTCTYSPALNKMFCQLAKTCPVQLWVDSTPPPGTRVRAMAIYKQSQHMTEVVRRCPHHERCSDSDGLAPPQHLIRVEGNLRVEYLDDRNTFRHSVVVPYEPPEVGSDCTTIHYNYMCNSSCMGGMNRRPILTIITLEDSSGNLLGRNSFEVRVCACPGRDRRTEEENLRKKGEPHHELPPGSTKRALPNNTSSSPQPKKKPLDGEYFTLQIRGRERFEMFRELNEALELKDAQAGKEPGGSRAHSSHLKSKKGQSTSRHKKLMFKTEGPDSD

The assay deals with Cellular tumor antigen p53 (Homo sapiens) (UniProt P04637). Nature of the assay: TOX21_p53_BLA_p4_ratio: Tox21 HCT-116 p53 Agonism Beta-lactamase Assay, Ratio, Phase 4 (AID 2283601). The method in brief:
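HCT116 cells carrying an inducible beta-lactamase reporter were plated at 4000 cells/well, rested 5 h, then exposed to compounds in DMSO (217-fold dilution) for 16 h at 37C. CCF4-AM substrate was loaded 2 h at room temperature; 460/530 nm emission ratio scored gain-of-signal versus DMSO.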
As to `OC[C@@H](O)[C@@H](O)CO`, the outcome was inactive.

Regarding `OCC(S)CS` (stereo not drawn), the result was inactive.

As to `CC1CCCO1` (stereo not drawn), the outcome was inactive.

Take `C=CC1=C(C(=O)O)N2C(=O)[C@@H](NC(=O)/C(=N\O)c3csc(N)n3)[C@H]2SC1` (stereo in doubt): the outcome was inactive.

For the compound `CC(=NO)C(C)=NO`, the result was inactive.

For the compound `CN(C)CCCN1c2ccccc2Sc2ccc(C(F)(F)F)cc21`, the AC50 was 10.1 µM (active).

Consider `O=C(O)CONC(=O)c1ccccc1`, for which the result was inactive.

On to `C[C@H](CCC(=O)O)[C@H]1CC[C@H]2[C@@H]3[C@H](O)C[C@@H]4C[C@H](O)CC[C@]4(C)[C@H]3C[C@H](O)[C@]12C`, for which the result was inactive.

Consider `CCc1ncnc2cc(OC)c(OC)cc12`, for which the outcome was inactive.

With `CC(C)n1nc(-c2cc3cc(O)ccc3[nH]2)c2c(N)ncnc21`, the outcome was inactive.

On to `CNCc1ccccc1`, for which the outcome was inactive.

In the case of `CC(C)[N+](C)(C)CC(O)COc1cccc2ccccc12` (stereo not drawn), the outcome was inactive.

On to `CC(=O)N1C[C@H](O)C[C@H]1C(=O)O`, for which the outcome was inactive.

On to `NS(=O)(=O)c1cc(C2(O)NC(=O)c3ccccc32)ccc1Cl` (stereo not drawn), for which the outcome was inactive.

On to `CC(C(=O)O)c1cccc(C(=O)c2ccccc2)c1` (stereo not drawn), for which the outcome was inactive.

`NCCOCCN`: the outcome was inactive.

In the case of `C=C1CC2C3CCC4=CC(=O)C=C[C@]4(C)[C@@]3(F)[C@@H](O)C[C@]2(C)[C@@]1(O)C(=O)COC(C)=O` (stereo partly drawn), the result was inactive.

`CCOC(=O)[C@H](CCc1ccccc1)N[C@@H](C)C(=O)N1[C@H](C(=O)O)C[C@H]2CCCC[C@@H]21`: the result was inactive.

Consider `CC1CCCNC1` (stereo not drawn), for which the result was inactive.

On to `O=C(O)c1c(Cl)c(Cl)c(Cl)c(Cl)c1-c1c2cc(I)c(=O)c(I)c-2oc2c(I)c(O)c(I)cc12`, for which the AC50 is 43.1 µM (active).

For the compound `CC(=O)C=Cc1ccco1`, the outcome was inactive.

Turning to `O=C(/C=C/c1cccc(F)c1)NC1CC1`, the outcome was inactive.

For `CC(=O)O[C@H]1C[C@@H]2CC[C@@H]3[C@H](CC[C@@]4(C)[C@H]3C[C@H]([N+]3(C)CCCCC3)[C@@H]4OC(C)=O)[C@@]2(C)C[C@@H]1[N+]1(C)CCCCC1`, the outcome was inactive.

Regarding `Cc1c(C)c2c(c(C)c1OC(=O)CCC(=O)OCCO)CCC(C)(CCCC(C)CCCC(C)CCCC(C)C)O2` (stereo not drawn), the AC50 is 37.8 µM (active).

In the case of `COc1ccc(OC)c(NC(=O)CC(C)=O)c1`, the result was inactive.

Turning to `CC1=C(/C=C/C(C)=C/C=C/C(C)=C/C=C/C=C(C)/C=C/C=C(C)/C=C/C2=C(C)C[C@@H](O)CC2(C)C)C(C)(C)C[C@H](O)C1`, the concentration at half-maximal activity (AC50) was 36.4 µM (active).

Regarding `CC(=O)c1ccc2c(c1)N(CCCN1CCC(CCO)CC1)c1ccccc1S2`, the result was inactive.

Take `Brc1ccccc1-c1ccccc1`: the outcome was inactive.

As for `O=C1c2c(O)ccc([N+](=O)[O-])c2C(=O)c2c([N+](=O)[O-])ccc(O)c21`, the AC50 was 20.7 µM (active).

As for `Cc1cc(CC(C)CC(C)(C)C)n(O)c(=O)c1` (stereo not drawn) (tested in a mixture with another compound), the AC50 was 33 µM (active).

For `CCN(CC)c1ccc(C(=C2C=CC(=[N+](CC)CC)C=C2)c2ccccc2)cc1`, the AC50 is 11.1 µM (active).

Turning to `CCN(CC)CCOc1ccc(C(O)(Cc2ccc(Cl)cc2)c2ccc(C)cc2)cc1` (stereo not drawn), the AC50 was 43 µM (active).

`O=S(=O)(O)c1ccc2c(N=Nc3ccc(S(=O)(=O)O)c4ccccc34)c(O)c(S(=O)(=O)O)cc2c1`: the outcome was inactive.

The record behind these values is PubChem BioAssay (EPA / NIEHS).
